Where a name gives a salt, the structure may show the parent alone.

This assay concerns Saccharomyces cerevisiae BY4741 SeMeCo community. Description: z-score of subpopulation abundance vs DMSO median, subpopulation auxotrophic for HLM; higher = larger share of this subpopulation than in DMSO controls. The conditions noted are these: 10 µM; 24 h; SM minimal medium; subpopulation (auxotrophy): HLM. The protocol: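 Fluorescent four-plasmid SeMeCo (self-establishing metabolically cooperating S. cerevisiae BY4741 community; plasmids pH-mRuby2, pL-mWasabi, pU-eCFP, pM-TagRFP657) was grown 24 h in minimal SM medium with each Selleck FDA-approved drug at 10 µM in 384-well plates. Cells were fixed and imaged by high-content confocal microscopy. For each auxotrophic subpopulation (and the prototroph), a z-score gives the deviation from the DMSO vehicle-control population median.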
As for `C[N+]1(C)[C@@H]2C[C@@H](OC(=O)[C@H](CO)c3ccccc3)C[C@H]1[C@@H]1O[C@@H]12` [Methscopolamine], the “z-score of subpopulation abundance” value worked out at 0.13.

Turning to `CN(C)[C@@H]1C(=O)C(C(N)=O)=C(O)[C@@]2(O)C(=O)C3=C(O)c4c(O)cccc4[C@@](C)(O)[C@H]3[C@H](O)[C@@H]12` [Oxytetracycline Dihydrate], the “z-score of subpopulation abundance” value was -0.22. The same measure for `CN(C)[C@@H]1C(=O)C(C(N)=O)=C(O)[C@@]2(O)C(=O)C3=C(O)c4c(O)cccc4[C@@](C)(O)[C@H]3C[C@@H]12` [Tetracycline HCl]: -0.42; for `CN[C@@H]1[C@@H](O)[C@@H](O[C@@H]2[C@@H](O)[C@H](O[C@H]3O[C@H]([C@@H](C)O)[C@@H](O)[C@H](O)[C@H]3N)[C@@H](N)C[C@H]2N)OC[C@]1(C)O` [Geneticin (G418 Sulfate)]: -0.13.

Regarding `COC(=O)C1=CCCN(C)C1` [Arecoline HBr], the “z-score of subpopulation abundance” value is 0.28.

In the case of `N#Cc1nn(-c2c(Cl)cc(C(F)(F)F)cc2Cl)c(N)c1[S+]([O-])C(F)(F)F` (stereo not given) [Fipronil], the “z-score of subpopulation abundance” value was 0.

Take `CC(C)(O)C(Cl)(Cl)Cl` [Chlorobutanol]: the “z-score of subpopulation abundance” value is -0.04. The result for `C#C[C@]1(O)C=C[C@H]2[C@@H]3CCC4=CC(=O)CC[C@@H]4[C@H]3CC[C@@]21CC` [Gestodene] reads -0.9; that for `COc1ccc(C=O)cc1` [p-Anisaldehyde], -0.78. With `COc1ccc2c3c([nH]c2c1)C(C)=NCC3` [Harmaline], the “z-score of subpopulation abundance” value amounted to 2.63. The same measure for `COc1ccc2c(c1)[C@]13CCCC[C@@H]1[C@H](C2)N(C)CC3` [Dextromethorphan hydrobromide hydrate]: 0.03; for `C[N+]12CCC(CC1)C(OC(=O)C(O)(c1ccccc1)c1ccccc1)C2` (stereo not given) [Clidinium Bromide]: -0.26. The result for `O=c1[nH]c2ccccc2n1CCCN1CCC(n2c(=O)[nH]c3cc(Cl)ccc32)CC1` [Domperidone] reads 1.97; that for `CN1c2ccccc2C(NCCCCCCC(=O)O)c2ccc(Cl)cc2S1(=O)=O` (stereo not given) [Tianeptine sodium], -0.48; that for `C[C@@H]1CC[C@H]2[C@@H](C)C(=O)O[C@@H]3O[C@@]4(C)CC[C@@H]1[C@]32OO4` [Artemisinin], -0.69.

With `Cn1cc(C2=C(c3cn(C4CCN(Cc5ccccn5)CC4)c4ccccc34)C(=O)NC2=O)c2ccccc21`, the “z-score of subpopulation abundance” value was -1.27. The same measure for `CN1[C@@H]2CC[C@H]1C[C@@H](OC(=O)[C@H](CO)c1ccccc1)C2` [Hyoscyamine]: 0.11; for `CCN(C)C(=O)Oc1cccc([C@H](C)N(C)C)c1` [Rivastigmine]: -0.03; for `Nc1ccncc1` [4-Aminopyridine]: -0.2. For `CC[C@@]1(O)C(=O)OCc2c1cc1n(c2=O)Cc2cc3ccccc3nc2-1` [Camptothecin], the “z-score of subpopulation abundance” value is -0.76.

`NCC(O)c1ccc(O)cc1` (racemic) [(+,-)-Octopamine HCl]: the “z-score of subpopulation abundance” value was -0.75. The result for `C[C@@H]1O[C@@H](O[C@H]2C[C@@H](O)[C@]3(CO)[C@H]4[C@H](O)C[C@]5(C)[C@@H](C6=CC(=O)OC6)CC[C@]5(O)[C@@H]4CC[C@]3(O)C2)[C@H](O)[C@H](O)[C@H]1O` [Ouabain] reads -0.79. The same measure for `CN1[C@@H]2C[C@@H](OC(=O)[C@H](CO)c3ccccc3)C[C@H]1[C@@H]1O[C@@H]12` [Scopolamine HBr]: -0.52.

On to `O=C(O[C@H]1C[C@H]2CC[C@@H](C1)[N+]21CCCC1)C(O)(c1ccccc1)c1ccccc1` [Trospium chloride], for which the “z-score of subpopulation abundance” value was found to be 0.01.

Turning to `COc1ccc(C(CN(C)C)C2(O)CCCCC2)cc1` (stereo not given) [Venlafaxine], the “z-score of subpopulation abundance” value is -0.65.

In the case of `CN(C)C(=O)Oc1cccc([N+](C)(C)C)c1` [Neostigmine Bromide], the “z-score of subpopulation abundance” value was -0.52. As for `Cc1cc(C(C#N)c2ccc(Cl)cc2)c(Cl)cc1NC(=O)c1cc(I)cc(I)c1O` (stereo not given) [Closantel], the “z-score of subpopulation abundance” value is -0.4.

Consider `CCCCCCCCCCCCCCCC[n+]1ccccc1` [Cetylpyridinium Chloride], for which the “z-score of subpopulation abundance” value came out at 67.8.

With `C=CCN1C[C@H](C(=O)N(CCCN(C)C)C(=O)NCC)C[C@@H]2c3cccc4[nH]cc(c34)C[C@H]21` [Cabergoline], the “z-score of subpopulation abundance” value is -0.2. The result for `CCOC(=O)Nc1ccc(NCc2ccc(F)cc2)cc1N` [Retigabine] reads 0.18; that for `CC[C@H]1CN2CC[C@]3(C(=O)Nc4ccccc43)[C@@H]2C[C@@H]1/C(=C\OC)C(=O)OC` [Rhynchophylline], 1.16; that for `Oc1cccc2cccnc12` [8-Hydroxyquinoline], -0.08. The result for `CC1(C)SC2C(N)C(=O)N2C1C(=O)O` (stereo not given) [6-Aminopenicillanic acid] reads -0.43; that for `C=C[C@H]1CN2CC[C@H]1C[C@H]2[C@H](O)c1ccnc2ccccc12` [Cinchonidine], -0.4; that for `CC(C)=CCOc1c2occc2cc2ccc(=O)oc12` [Imperatorin], 1.2. The result for `CN1[C@@H]2C[C@@H](OC(=O)[C@H](CO)c3ccccc3)C[C@H]1[C@@H]1O[C@@H]12` [Scopolamine HBr trihydrate] reads -0.8; that for `C=CC[C@]1(O)CC[C@H]2[C@@H]3CCC4=CC(=O)CCC4=C3C=C[C@@]21C` [Altrenogest], -0.47; that for `CCOC(=O)Nc1ccc(NCc2ccc(F)cc2)cc1N` [Retigabine 2HCl], -0.02.

In the case of `CC[C@@H](C(N)=O)N1CCCC1=O` [Levetiracetam], the “z-score of subpopulation abundance” value is 0.21. The result for `N[C@@H]1C[C@H]1c1ccccc1` [Tranylcypromine (2-PCPA) HCl] reads 0.39.

(Values after the supplement of paper PMC8975748.)
